Source: PubChem (several laboratories)
PKA-R2B act: activators of human PKA-R2B complex; activation, % at 11.4 µM; PKA-R2B holoenzyme dissociation, Cy5-IP20 fluorescence polarization; R2B truncated from residue 108, S112A mutant; 0% DMSO only, 100% 113 µM cGMP; hit rate 0.079% among 340,000; P22694+P31323;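 active means activation above a cutoff set at the mean over all compounds plus 3 SD, cut at about 18% in these data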;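 further: higher means more holoenzyme dissociation and a rise in polarization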
Target sequence (P31323 whole entry, looked up, other chains not shown, the tested form may be a part): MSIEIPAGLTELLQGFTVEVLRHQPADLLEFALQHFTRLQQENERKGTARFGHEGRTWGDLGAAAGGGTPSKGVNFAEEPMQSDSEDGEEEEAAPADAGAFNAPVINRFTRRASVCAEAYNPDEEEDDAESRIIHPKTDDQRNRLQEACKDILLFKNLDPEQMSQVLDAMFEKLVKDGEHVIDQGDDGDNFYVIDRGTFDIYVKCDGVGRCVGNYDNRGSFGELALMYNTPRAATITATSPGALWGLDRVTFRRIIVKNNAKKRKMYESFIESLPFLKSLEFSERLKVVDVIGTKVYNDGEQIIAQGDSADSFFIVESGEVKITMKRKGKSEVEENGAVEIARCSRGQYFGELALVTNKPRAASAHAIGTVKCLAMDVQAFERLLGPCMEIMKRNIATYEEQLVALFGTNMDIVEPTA
V-ATPase pH: yeast V-ATPase proton transport regulation by pHLuorin; response, % at 10 µM; S. cerevisiae, pHLuorin cytosolic pH fluorescence; hit rate 0.37% among 350,000; AID 504577; in the data active means response mostly above about 7.3%, no sharp cut-off; inactive means mostly below about 5.4%; further: actives read high
PKA-R1A act: PKA-R1A complex activation | P00514+P68181 | PKA-R1A dissociation, Cy5-IP20 fluorescence polarization; scaled: DMSO 0%, 113 µM cGMP 100% | activation, % at 11.4 µM | hit rate 0.083% among 340,000;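 active means percent activation above the mean of all tested compounds plus 3 SD, cut at about 19% in these data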;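 further: higher means more PKAc released from R1A so a rise in polarization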
Yeast superoxide: caloric restriction mimetics inhibiting age-related superoxide in yeast. S. cerevisiae aged cells, superoxide DHE fluorescence; active compounds read low. AID 2690. superoxide response (% of plate mean), % at 10 µM. hit rate 0.18% among 330,000;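 active means superoxide response under a set limit, about three screen SD below normal, cut at about 65% in these data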;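 further: yeast aged for seven days with compound at 30 °C before DHE staining; 100% = average MFI of all compound-treated wells on the plate with controls excluded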
PolyA inhibitor: inhibitors of polyadenylation in S. cerevisiae. S. cerevisiae SKY197-pL101 polyadenylation reporter, beta-gal luminescence; efflux-impaired pdr1/pdr3 knockout yeast; score 100 = 6 SD above DMSO. activity score, % at 12 µM. hit rate 0.02% among 300,000. AID 1875;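 active means lowest replicate activity score at least 50, where 100 means six control SD above control mean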;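 further: yeast exposed to compound for 9 h at 30 °C; higher score means more reporter readthrough which indicates perturbed polyadenylation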
JMJD2C inh: blocks human GASC-1 demethylase activity. GST-JMJD2C(1-420) H3K9me3 demethylation, DELFIA europium. inhibition, % at 2.35 µM. hit rate 0.069% among 330,000. AID 2099;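 active means more than half of a compound's replicate wells show inhibition beyond 50%, single wells judged on their own value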;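 further: signal counts dimethyl H3K9 product captured on neutravidin plate; 0% = median of DMSO wells and 100% = 0.3 times that DMSO median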
Numbers without * were called inactive; ? = inconclusive; . = no result shown. Rows were chosen to be rich in hits. Some 0.78% of all compounds tested hit in one or more screens of this group.

SMILES | PKA-R2B act | V-ATPase pH | PKA-R1A act | Yeast superoxide | PolyA inhibitor | JMJD2C inh
NC(=O)C1CCN(C(=O)CCC(=O)c2ccc(F)cc2)CC1 | 6.7 | 0.3 | -5.8 | 94.6 | -9.3 | -24.0
CCOC(=O)c1c(C)nc2ccccc2c1-c1ccccc1 | -10.6 | 2.9 | -2.4 | 104.1 | -25.7 | 9.0
O=C(NCc1ccco1)c1ccc2c(c1)N(Cc1ccccc1)CCS2 | -9.8 | 5.5 | -13.8 | 88.0 | 0.1 | 0.9
Cc1ccc(C(=O)N2CCN(S(=O)(=O)c3ccc(C(C)C)cc3)CC2)s1 | 1.4 | -4.6 | 4.4 | 98.8 | -3.7 | ?
CCOC(=O)C(=CNc1ccc(-c2ccco2)c(Cl)c1)C(=O)OCC | -4.3 | -5.1 | -0.8 | 89.5 | -6.4 | 1.2
COc1cccc(CN(C(=O)c2ccccc2)C2CCS(=O)(=O)C2)c1 (stereo not given) | 1.3 | 28.7* | -8.6 | 86.0 | 15.2 | -3.7
Cc1cccc(NC(=O)CNC(=O)c2cc(C3CC3)nn2-c2ccccc2)c1C | 8.8 | 23.5* | -3.7 | . | . | .
O=C(NC1CC1)C1CCN(C(=O)c2ccc(Cl)cc2Cl)CC1 | 3.8 | 0.6 | 0.3 | 90.0 | 2.5 | -4.1
CCn1c(SCC(=O)N2CCCc3ccccc32)nc2c(c1=O)SC(C)C2 (stereo not given) | 1.0 | 15.9* | -4.1 | 95.1 | . | .
C=C1C(C(=O)N2CCN(C)CC2)C1C(=O)N1CCN(C)CC1 (stereo not given) | 4.1 | 13.4* | -3.1 | 97.8 | -0.1 | 6.6
CC(c1ccccc1)n1cc(C(=O)NCCCn2ccnc2)nn1 (stereo not given) | -1.3 | -3.0 | 5.8 | 92.6 | 18.7 | 55.2*
CCOc1cc(/C=C/C(=O)c2ccc(O)cc2)ccc1OCC(=O)N(C)C | -0.8 | -6.7 | 6.7 | 100.8 | -3.2 | 9.7
COc1ccc(C(=O)NC2CC3CCCC(C2)N3Cc2ccccc2)cc1 (stereo not given) | -8.4 | -0.2 | -14.9 | 100.2 | 4.5 | 60.0*
CCOC(=O)N1CCN(C(=O)C2CCC(=O)N(CCCc3ccccc3)C2)CC1 (stereo not given) | -0.1 | 3.6 | -3.1 | 99.1 | 6.8 | -3.9
Cc1ccc(-n2c(Cc3cccn3C)nnc2SCC(=O)N2CCN(c3ccccc3)CC2)cc1 | 5.0 | 20.3* | -7.6 | 93.7 | 13.2 | 7.5
CCOc1ccccc1Nc1nnc(C)c(=O)[nH]1 | -4.4 | 14.8* | -11.5 | 99.4 | 12.1 | -19.1
COc1ccc2cc(C#CC3=CC(=O)C[C@H](c4ccc(F)cc4)C3)ccc2c1 | -14.2 | 1.3 | -12.1 | . | . | .
COc1ccccc1Nc1nnc(C)c(=O)[nH]1 | 0.8 | 5.5 | 0.7 | 93.5 | -6.6 | -2.4
CC(Sc1nnc(-c2ccco2)n1C)C(=O)N(C)C1CCCCC1 (stereo not given) | -5.2 | -2.4 | -11.3 | 85.4 | -22.7 | 0.0
Cc1cc(C)cc(OCC(=O)OCC(=O)NC2CCCCCC2)c1 | -10.9 | 17.4* | -2.8 | 92.7 | . | .
Cc1ccc(-c2nnn(CC(=O)Nc3ccc4nn(-c5ccccc5)nc4c3)n2)o1 | 3.5 | 16.2* | 1.0 | 108.6 | 1.4 | -3.1
CCOC(=O)Cn1c(C)[n+](CC(=O)c2ccccc2)c2ccccc21 | 0.1 | -2.8 | -0.7 | 65.5* | -4.1 | -4.9
Cc1nn(C)c(N)c1C(O)(c1nccn1C)C(F)(F)F (stereo not given) | -6.2 | 0.0 | 3.1 | 98.9 | 0.0 | 80.6*
O=c1cc(NC2CCCCCC2)[nH]c(=O)[nH]1 | 3.2 | -0.8 | 2.2 | 93.2 | -7.5 | 54.2*
O=C(NC1CCc2ccccc21)c1cc(COc2cncc(Cl)c2)on1 (stereo not given) | -2.1 | -1.4 | 10.2 | 98.5 | -17.6 | 60.0*
SMILES | PKA-R2B act | V-ATPase pH | PKA-R1A act | Yeast superoxide | PolyA inhibitor | JMJD2C inh
COc1cccc(C(C[N+](=O)[O-])c2c(C)[nH]n(-c3ccccc3)c2=O)c1 (stereo not given) | -3.7 | 5.8 | -1.4 | 129.2 | -21.4 | 68.9*
Cc1cccc(NC(=O)CC2Nc3cccc4cccc(c34)NC2=O)c1 (stereo not given) | -7.9 | 0.2 | -13.3 | 99.3 | 2.5 | 51.4*
CC(C)Cn1c(=S)[nH]c2cc(C(=O)O)ccc2c1=O | 7.3 | 0.5 | -1.2 | 106.3 | -22.8 | -6.1
N#CC1(C#N)C2=C(CCCC2)NC(c2ccccc2)C1(C#N)C#N (stereo not given) | . | . | . | 100.1 | 158.6* | 16.5
COc1ccc(NC(=O)Nc2cccc3ccccc23)cc1S(N)(=O)=O | -12.3 | 0.7 | 1.2 | 92.5 | 2.8 | -0.2
Cc1nn(CC(=O)Nc2cccc(Cl)c2)c(=O)c2cc(-c3ccccc3)nn12 | -8.5 | -1.8 | 1.0 | 119.6 | 11.0 | 3.0
Nc1nc[nH]c(=O)c1N=Cc1ccccc1 | 5.5 | -1.4 | 4.3 | 96.8 | -26.1 | -3.8
CC1CCN(C(=O)C(C)c2ccc([N+](=O)[O-])cc2)CC1 (stereo not given) | 8.8 | -0.5 | -2.6 | 71.9 | -6.7 | 6.9
Cc1cc(C)n(C(CC(=O)N2CCc3ccccc3C2)C(=O)O)n1 (stereo not given) | -8.0 | 16.0* | -8.2 | 99.1 | 7.8 | 11.5
O=C(c1cccc(S(=O)(=O)N2CCOCC2)c1)N1CCN(c2ccc(F)cc2)CC1 | 2.5 | 17.7* | 7.5 | 87.8 | 2.3 | -0.2
COc1ccc(-c2nc(-c3cccc(C)c3)no2)cc1OC | -3.2 | 2.9 | 0.6 | 96.1 | -21.5 | -17.7
CC1CCCCC12NC(=O)N(CC(=O)Nc1ccc(S(=O)(=O)N3CCOCC3)cc1)C2=O (stereo not given) | -1.1 | 7.8 | -4.8 | 89.4 | 2.9 | 0.3
N#Cc1cc(-c2ccccc2)nnc1Sc1ccc(F)cc1 | 2.7 | -6.6 | 5.0 | 110.9 | 12.6 | 14.9
Cc1ccc(S(=O)(=O)NC2CC2)cc1[N+](=O)[O-] | 2.2 | -1.7 | -12.5 | 91.8 | -7.9 | -5.4
Cc1cccc(C)c1NC(=O)CN(C)S(=O)(=O)c1ccc(-c2ccc(=O)[nH]n2)s1 | -9.2 | -0.8 | -6.9 | 100.5 | 13.1 | ?
O=S(=O)(c1ccccc1)N1CCN=C1SCc1ccc(Cl)c(Cl)c1 | -0.4 | 37.2* | 1.4 | 95.0 | -24.4 | 7.9
C=CCc1cccc(/C=N/NC(=O)c2ccc3nc[nH]c3c2)c1O | 4.2 | -1.5 | 4.6 | 122.7 | -18.6 | 21.1
CN(C)C(=O)N1CCC(C(=O)N2CCCC(C(=O)c3ccc(C(C)(C)C)cc3)C2)CC1 (stereo not given) | -1.6 | -6.5 | 2.1 | 63.2* | -2.3 | 32.6
CC1=C(C(=O)OCCc2ccccc2)C(c2ccsc2)NC(=O)N1C (stereo not given) | 3.3 | 22.8* | 5.6 | 102.4 | 4.0 | -12.4
